PubChem BioAssay (NCATS)
Inconclusive results are not listed. Calls of active or inactive are those of the source. Calls follow the shape of the dose curve; as a rule, active = well fitted activation curve with a large enough effect; inconclusive = small, poorly fitted or top-dose-only effect; inactive = no such curve, though single readings can be large or run the other way.

Target: Cellular tumor antigen p53 (Homo sapiens) (UniProt P04637)
Test: Primary qHTS for small molecule compounds that upregulate eGFP-tagged delta133p53alpha (in N-terminal) cells. (AID 2060322);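 also: cells pre-induced with doxycycline then dosed without doxycycline; series mostly up to about 56 µM; 0% = DMSO vehicle and 100% = reference activator; nearly all actives have a fitted effect of over 75% in size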
Conditions: NCI-H358 eGFP-delta133p53alpha fluorescence, 24 h; activation: active compounds read high
In short: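 NCI-H358 cells pre-induced 24 h with 10 ng/ml doxycycline for eGFP-delta133p53alpha, plated dox-free and exposed 24 h at 37C to titrated compounds. Fixed, Hoechst-stained; gated GFP peak intensity by laser scanning cytometry, normalized to DMSO (0%) and 57.5 uM 5-azacytidine (100%).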

Sequence of Cellular tumor antigen p53 (Homo sapiens) (P04637 whole entry, looked up): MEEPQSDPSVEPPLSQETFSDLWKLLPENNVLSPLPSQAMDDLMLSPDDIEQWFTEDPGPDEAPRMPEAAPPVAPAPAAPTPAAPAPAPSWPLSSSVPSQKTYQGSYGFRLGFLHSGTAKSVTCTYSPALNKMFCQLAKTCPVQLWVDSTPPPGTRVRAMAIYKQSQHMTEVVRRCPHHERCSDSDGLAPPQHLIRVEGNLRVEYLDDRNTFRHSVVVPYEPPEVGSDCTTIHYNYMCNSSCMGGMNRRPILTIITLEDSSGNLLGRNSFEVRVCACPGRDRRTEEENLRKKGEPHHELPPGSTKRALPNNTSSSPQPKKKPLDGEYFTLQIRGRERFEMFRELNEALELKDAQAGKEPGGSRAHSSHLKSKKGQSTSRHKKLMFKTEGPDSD

**Q.** `C=C(C)[C@H]1O[C@H]2CC[C@@]3(C)[C@@](O)(CC[C@H]4[C@@H]5OC(C)(C)[C@H]6C[C@@H]7C(=C)Cc8c(Cl)cc9[nH]c(c5c9c8[C@@]76O)[C@@]43C)[C@]23O[C@@H]3[C@H]1O` was tested. Which activation did it give?
**A.** -8.93% (inactive)

**Q.** With `C/C=C(\C)C(=O)O[C@H]1[C@H](OC(C)=O)[C@]2(CO)[C@H](O)[C@H](O)[C@]3(C)C(=CCC4[C@@]5(C)CC[C@H](O[C@@H]6O[C@H](C(=O)O)[C@@H](O)[C@H](O[C@@H]7OC[C@H](O)[C@H](O[C@@H]8OC[C@H](O)[C@H](O)[C@H]8O)[C@H]7O)[C@H]6O[C@@H]6O[C@H](CO)[C@@H](O)[C@H](O)[C@H]6O)C(C)(C)C5CC[C@]43C)[C@@H]2CC1(C)C` (some centres not stated) as the compound, how does the activation read?
**A.** -3.05% (inactive)

**Q.** How did the activation turn out when `CCC1C2CC3C4N(C)c5ccccc5C45CC(C2C5O)N3C1O` (configuration not stated) was run?
**A.** 9.82% (inactive)

**Q.** With `COc1cc(C(=O)O[C@H]2[C@@H]3C=CO[C@@H](O[C@@H]4O[C@H](CO)[C@@H](O)[C@H](O)[C@H]4O)[C@@H]3[C@@]3(CO)O[C@@H]23)ccc1O` as the compound, how does the activation read?
**A.** -3.82% (inactive)

**Q.** How did the activation turn out when `CC(CCc1ccc(O)cc1)O[C@@H]1O[C@H](CO[C@H]2OC[C@](O)(CO)[C@H]2O)[C@@H](O)[C@H](O)[C@H]1O` (some centres not stated) was run?
**A.** 2.29% (inactive)

**Q.** For `COC1CC(O[C@H]2CC[C@@]3(C)C(=CCC4C3C(O)[C@@H](O)[C@]3(C)[C@@H](C(C)=O)CC[C@]43O)C2)OC(C)C1OC1CC(OC)C(OC2OC(C)C(O)C(O)C2O)C(C)O1` (some centres not stated), which activation is on record?
**A.** -14.5% (inactive)

**Q.** For `COC(=O)C12C(=O)C(C)(O)C(=O)C1(C)C(C)=CC1C34CCC(OC3=O)C(C)(CO)C4CCC12C` (configuration not stated), which activation is on record?
**A.** -16.8% (inactive)
